The results in this text go back to PubChem BioAssay AID757 (NMMLSC, 2007).

SMILES strings stand for the structures. Screen size: about 190,000 compounds; about 520 (0.27%) were called active. Inconclusive results (about 2%) are left out. The sample holds actives, similar compounds and a random draw of the others, so the mix is not that of the screen.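 The calls were made as follows: active = GTP binding activity at least 20 points away from the 100% control level, either lower or higher; inconclusive = compound flagged as likely green fluorescent, judged across all proteins; inactive = the rest.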

This assay deals with Ras-related C3 botulinum toxin substrate 1 (Homo sapiens) (UniProt P63000). Description: compounds altering fluorescent GTP loading on wildtype Rac1 – biochemical, GST-Rac1 beads, flow cytometry, multiplex, primary screen (AID 757). To be noted: at 10 µM, actives lie on both sides, 0 = cold GTP competed, 100 = untreated. A general note: Flow cytometry measures light scatter and fluorescence of single cells or particles in a stream.
Regarding `O=c1cc(O)c(-c2cccc(C(F)(F)F)c2)c(Cl)[nH]1`, the GTP binding activity (% of control) is 97% (inactive).
As for `CCN(CCCNC(=O)CCn1c(=O)[nH]c2ccsc2c1=O)c1ccccc1`, the GTP binding activity (% of control) was 99% (inactive).
In the case of `Cc1ccc(C(=O)CS(C)(=O)=O)cc1`, the GTP binding activity (% of control) is 101% (inactive).
In the case of `Cc1cccc(NC(=S)NC23CN4CN(CN(C4)C2)C3)c1`, the GTP binding activity (% of control) is 99% (inactive).
`COc1ccc(C)cc1NC(=O)NCc1ccccn1`: the GTP binding activity (% of control) is 103% (inactive).
As for `Cc1cc(C)nc(/N=C2\NC(=O)CC(C(=O)O)N2c2ccc(Cl)cc2Cl)n1` (stereo unspecified), the figure is 96% (inactive).
Turning to `COc1ccc(Br)cc1/C=N/Nc1ccc(Cl)c(C(=O)O)c1`, the GTP binding activity (% of control) was 93% (inactive).
Consider `O=C(CSc1ccccc1)Nc1ccc(C(=O)Nc2cccc(O)c2)cc1`, for which the GTP binding activity (% of control) was 75% (active).
For `CCCCCc1nnc(NC(=O)c2ccc(=O)n(C)n2)s1`, the GTP binding activity (% of control) is 101% (inactive).
With `CNC(=S)Nc1ccc([N+](=O)[O-])cc1`, the GTP binding activity (% of control) is 101% (inactive).
In the case of `CCc1ccc(Oc2nc([N+](=O)[O-])nn2C)cc1`, the GTP binding activity (% of control) is 98% (inactive).
As for `COc1ccc(CC(NC(C)=O)C(=O)NC2CCN(C(=O)C3CC3)CC2)cc1OC` (stereo unspecified), the figure is 101% (inactive).
With `O=C(CNC(=O)COc1ccccc1)NCCc1ccccn1`, the GTP binding activity (% of control) was 102% (inactive).
Regarding `O=C(O)COc1ccc(/C=N/O)cc1Br`, the GTP binding activity (% of control) was 92% (inactive).
For `COc1ccc(/C=N/NC(=O)CNC(=O)c2ccc(S(=O)(=O)N3CCCC3)cc2)c(OC)c1`, the GTP binding activity (% of control) was 98% (inactive).
With `O=C(C1CCCN1S(=O)(=O)c1ccc(Br)cc1)N1CCOCC1` (stereo unspecified), the GTP binding activity (% of control) is 97% (inactive).
`CN(C)/N=C/c1cn(-c2ccccc2)nc1-c1cccnc1`: the GTP binding activity (% of control) is 101% (inactive).
In the case of `O=C(Nc1cccnc1)c1ccc(Cl)c([N+](=O)[O-])c1`, the GTP binding activity (% of control) was 98% (inactive).
Turning to `CCC1SC(CC)C(=O)N(CC(=O)NC2CCCCC2)C1=O` (stereo unspecified), the GTP binding activity (% of control) is 99% (inactive).
In the case of `CC(=O)Cn1ncc(N2CCOCC2)c(Br)c1=O`, the GTP binding activity (% of control) was 95% (inactive).
As for `CN(C(=O)COc1ncnc2c1cnn2-c1ccccc1)C1CCCCC1`, the figure is 102% (inactive).
As for `CCn1cc(C(=O)Nc2cc(C)ccc2C)c(=O)c2ccc(C)nc21`, the GTP binding activity (% of control) is 100% (inactive).
Then `Cc1ccc(CSc2nc3[nH]ncc3c(=O)[nH]2)cc1`, with 77% (active); and `CC(C)C(C)(C#N)NC(=O)CSc1nncn1-c1ccccc1` (stereo unspecified), with 104% (inactive); and `O=C(CSc1ccccc1)Nc1ccc(NC(=O)c2ccco2)cc1`, with 101% (inactive).
As to `CCOC(=O)c1sc(-c2cccc([N+](=O)[O-])c2)cc1N`, the GTP binding activity (% of control) was 101% (inactive).
Turning to `CCc1ccccc1NC(=O)CN(c1ccc(OC)cc1OC)S(=O)(=O)c1ccccc1[N+](=O)[O-]`, the GTP binding activity (% of control) was 100% (inactive).
Take `CN(C)S(=O)(=O)c1ccc(NC(=O)N2CCOCC2)cc1`: the GTP binding activity (% of control) is 100% (inactive).
Turning to `CSc1ncccc1C(=O)NC1CCCCCC1`, the GTP binding activity (% of control) is 99% (inactive).
Consider `O=C(O)CC(SCC(=O)Nc1ccc(Br)cc1)C(=O)O` (stereo unspecified), for which the GTP binding activity (% of control) is 96% (inactive).
For the molecule `CCOC(=O)c1ccc(NC(=S)N2CCCC2)cc1`, the GTP binding activity (% of control) is 96% (inactive).
As for `Cc1cnc(C(=O)N2CCCC(C(=O)c3ccc(C(F)(F)F)cc3)C2)cn1` (stereo unspecified), the GTP binding activity (% of control) was 100% (inactive).
For `Cc1cc(C)cc(NC(=O)CSc2ccccc2)c1`, the GTP binding activity (% of control) is 95% (inactive).
Take `O=C(CNC1CCCCC1)NCC1(c2ccccc2)CCCC1`: the GTP binding activity (% of control) was 98% (inactive).
Regarding `COc1ccc(S(=O)(=O)N2CCOCC2)cc1NC(=O)CSc1ncnc2ccccc12`, the GTP binding activity (% of control) was 93% (inactive).
`COC(=O)c1cc2nc(-c3ccccc3)cc(C(F)(F)F)n2n1`: the GTP binding activity (% of control) was 99% (inactive).
In the case of `Nc1[nH]c(=S)nc2nc(-c3ccccc3)c(-c3ccccc3)nc12`, the GTP binding activity (% of control) was 79% (active).
Then `CC(=O)c1ccc(-c2nnc(CCC(=O)N(C)Cc3cnc4ccccn34)o2)s1`, with 92% (inactive); and `Cc1ccc(NC(=S)NC(=O)c2ccc(-c3ccccc3)cc2)c(C)c1`, with 99% (inactive).
Then `Cc1cccc(NC(=S)N2CCC(O)CC2)c1C`, with 100% (inactive).
As to `CCN(CC)C(=O)CS(=O)CC(=O)Nc1cc(OCCOC)c(Cl)cc1Cl` (stereo unspecified), the GTP binding activity (% of control) is 103% (inactive).
Regarding `CC(=O)c1cc(C#N)c(N2CCCCC2)nc1C`, the GTP binding activity (% of control) is 97% (inactive).
Regarding `O=C(/C=C/c1ccc(Cl)cc1Cl)c1cccnc1`, the GTP binding activity (% of control) is 92% (inactive).
As to `COC(=O)c1c(C(=O)OC)c(-c2cccc(C)c2)n2c1CS(=O)C2` (stereo unspecified), the GTP binding activity (% of control) is 95% (inactive).
Then `O=C(NNC(=O)c1ccc(Cl)cc1Cl)c1cccs1`, with 96% (inactive); and `Cc1nc2ccc(NC(=S)N3CCC(C)CC3)cc2nc1C`, with 100% (inactive); and `CS(=O)(=O)N(CC(=O)N1CCCC1)Cc1ccccc1`, with 106% (inactive).
Turning to `COc1ccc(N2CCN(C(=O)C3CCN(S(=O)(=O)c4ccc(C)cc4)CC3)CC2)cc1`, the GTP binding activity (% of control) was 101% (inactive).
Regarding `CCOC(=O)CSC1=N/C(=C/c2ccc(-n3cncn3)cc2)C(=O)N1C(C)=O`, the GTP binding activity (% of control) was 96% (inactive).
Then `CC(=O)NC(Cc1ccc(F)c(F)c1)C(=O)NC1CCN(C(=O)c2ccc(C)cc2)CC1` (stereo unspecified), with 103% (inactive); and `CCC1CO/C(=C(\C(=C(Cl)Cl)N2CCOCC2)[N+](=O)[O-])N1` (stereo unspecified), with 101% (inactive).
For the molecule `Cc1cccc(NC(=O)c2cccc(C(F)(F)F)c2)c1`, the GTP binding activity (% of control) was 98% (inactive).
With `COC(=O)CC1=NN(c2ccccc2)C(=O)C1`, the GTP binding activity (% of control) is 101% (inactive).
As for `O=C(c1ccc(F)cc1)N1CCCC(c2nc(-c3cccs3)no2)C1` (stereo unspecified), the figure is 99% (inactive).
As for `COCCNC(=S)N1CCC(NC(=O)C23CC4CC(CC(C4)C2)C3)CC1`, the figure is 104% (inactive); as for `COc1ccc(NC(=O)c2cc3nc(-c4ccccc4)cc(C)n3n2)cc1OC`, 78% (active).
As to `O=C(/C=C\c1cn(-c2ccccc2)nc1-c1cccs1)N1CCOCC1`, the GTP binding activity (% of control) is 106% (inactive).
`CCOc1cc(C2C(C(=O)OC(C)C)=C(C)NC3=C2C(=O)CCC3)cc([N+](=O)[O-])c1O` (stereo unspecified): the GTP binding activity (% of control) is 98% (inactive).
On to `O=C(Nc1ccccc1)N1CCN(C(=O)Nc2ccccc2)CC1`, for which the GTP binding activity (% of control) is 94% (inactive).
For `COc1c(F)c(F)c(C(=O)O)c(Nc2ccccc2C)c1F`, the GTP binding activity (% of control) was 101% (inactive).
As for `COC(=O)Cn1cc(/C=C/[N+](=O)[O-])c2ccccc21`, the GTP binding activity (% of control) was 93% (inactive).
Then `CC(=O)c1c(C)[nH]c(C(=O)Nc2cc(S(=O)(=O)N(C)C)ccc2C)c1C`, with 97% (inactive); and `O=C(CCC(=O)NNc1nc2ccccc2c2nc(-c3ccccc3)nn12)NCCCN1CCCC1=O`, with 96% (inactive); and `CC(=O)NCCC(=O)Nc1cc(S(=O)(=O)N2CCOCC2)ccc1N1CCOCC1`, with 100% (inactive).
As for `O=[N+]([O-])c1cccc(Nc2c3ccccc3nc3ccccc23)c1`, the figure is 93% (inactive); as for `COc1cccc(-c2ccc(SCC(=O)N3CCN(c4ccccc4)CC3)nn2)c1`, 92% (inactive).
Then `O=C(Nc1ccccc1C(=O)N1CCOCC1)c1ccc(Cl)cc1`, with 98% (inactive).
Turning to `COc1ccc(CC(NC(C)=O)C(=O)NC2CCN(C(=O)c3ccc(OC)c(OC)c3)CC2)cc1OC` (stereo unspecified), the GTP binding activity (% of control) was 98% (inactive).
`CC(=O)N1N=C(c2ccccc2)OC1c1cccnc1` (stereo unspecified): the GTP binding activity (% of control) was 98% (inactive).
Take `CC(C)(C)NC(=O)NC(=O)COC(=O)Cc1ccc(Cl)cc1Cl`: the GTP binding activity (% of control) is 101% (inactive).
For the molecule `O=C(NCCCn1ccnc1)C(=O)c1cn(CC(=O)N2CCCCCC2)c2ccccc12`, the GTP binding activity (% of control) was 100% (inactive).
Regarding `COCCN(CCOC)C(=S)Nc1ccccc1Cl`, the GTP binding activity (% of control) is 95% (inactive).
Then `COc1ccc(/C=C/C(=O)Nc2cccnc2)cc1OC`, with 98% (inactive); and `CCc1nc(C)cn1S(=O)(=O)c1cc([N+](=O)[O-])ccc1Cl`, with 96% (inactive); and `CC(=O)c1ccc(N2CCN(S(=O)(=O)c3c(C)[nH]c(=O)[nH]c3=O)CC2)cc1`, with 99% (inactive).
Turning to `CNc1[nH]ncc1[N+](=O)[O-]`, the GTP binding activity (% of control) is 95% (inactive).
On to `O=C(Nn1cnc2ccccc2c1=O)c1ccc([N+](=O)[O-])cc1Cl`, for which the GTP binding activity (% of control) is 96% (inactive).
As to `CC1CCC2(CC1)NC(=O)N(Cc1nnc(-c3cccs3)o1)C2=O` (stereo unspecified), the GTP binding activity (% of control) is 94% (inactive).
Then `CCCCNC(=O)C1(c2ccc(OC)cc2)CCOCC1`, with 108% (inactive); and `O=C(CN1CCN(Cc2ccc(F)cc2Cl)C1=O)NCc1cccs1`, with 99% (inactive); and `COCCN1C(=O)c2oc3c(C)cc(C)cc3c(=O)c2C1c1cccc(O)c1` (stereo unspecified), with 104% (inactive).
Regarding `CC/C(O)=C1\C(=O)CC(C)(C)CC1=NCCc1nc2ccccc2[nH]1`, the GTP binding activity (% of control) is 106% (inactive).
In the case of `CCCCCN1CC(O)=C(c2nc(-c3ccc(Cl)cc3)cs2)C1=N`, the GTP binding activity (% of control) is 135% [activator] (active).
As for `Cn1cnnc1SCc1nnc(-c2ccccc2Br)o1`, the GTP binding activity (% of control) was 87% (inactive).
Then `CCOC(=O)CCCN1CC(O)=C(c2nc3ccccc3s2)C1=N`, with 102% (inactive); and `Cc1ccc(Cl)cc1NC(=O)c1ccccn1`, with 90% (inactive); and `O=C(OCC(=O)c1cccs1)c1ccc([N+](=O)[O-])o1`, with 99% (inactive).
`COc1ccccc1NC(=O)CCSc1nnc(-c2ccc(O)cc2)o1`: the GTP binding activity (% of control) is 95% (inactive).
For the molecule `COc1cc(COCC(O)CN2CCN(Cc3ccc4c(c3)OCO4)CC2)cc(OC)c1OC` (stereo unspecified), the GTP binding activity (% of control) was 102% (inactive).
For the molecule `CN(CC(=O)N1CCN(c2ccccc2)CC1)S(=O)(=O)c1cccs1`, the GTP binding activity (% of control) was 101% (inactive).
In the case of `CCOc1ccc(CN2CCN(Cc3ccon3)CC2CCO)cc1` (stereo unspecified), the GTP binding activity (% of control) is 99% (inactive).
Then `CN1C(=O)/C(=C/c2ccc(C(=O)NC3CCCC3)cc2)Oc2ccccc21`, with 99% (inactive); and `Cc1ccc(SC(CC(=O)c2ccc(C(C)(C)C)cc2)C(=O)O)cc1` (stereo unspecified), with 79% (active); and `COc1cc(NS(=O)(=O)c2ccc(NC(=O)c3ccc(S(=O)(=O)N4CCCCC4)cc3)cc2)ncn1`, with 95% (inactive).
Turning to `Cc1cccc(NC(=O)CSc2nc3[nH]ncc3c(=O)[nH]2)c1`, the GTP binding activity (% of control) was 97% (inactive).
Turning to `OCCC1CN(Cc2ccc(Oc3ncccn3)cc2)CCN1CCc1ccccc1` (stereo unspecified), the GTP binding activity (% of control) was 98% (inactive).
Then `c1ccc(-c2nnc(N3CCOCC3)c3ccccc23)cc1`, with 97% (inactive).
For `O=C(N1CCCCC1)N1CCN(C(=O)N2CCCCC2)CC1`, the GTP binding activity (% of control) was 98% (inactive).
On to `CN(CCN1CCOCC1)Cc1nc(-c2ccc3c(c2)OCO3)no1`, for which the GTP binding activity (% of control) is 98% (inactive).
Turning to `CCN(CC(=O)NCc1cccs1)C(=O)c1ccccc1F`, the GTP binding activity (% of control) was 98% (inactive).
Turning to `CC1=C(C(=O)N(C)C)C(c2ccccc2OC(F)F)NC(=O)N1` (stereo unspecified), the GTP binding activity (% of control) is 101% (inactive).
